These results are taken from PubChem BioAssay (EPA / NIEHS).

Test [1] deals with Transcription factor E2F1 (Homo sapiens) (UniProt Q01094). Kind of test: ATG_E2F_CIS: Attagene CIS-FACTORIAL HepG2 Assay for human E2F Transcription Factor 1 (AID 2282935). The settings on record: HepG2 Attagene cis-reporter, E2F reporter RNA transcripts; actives raise or lower the signal. Summed up: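 Cis-element reporter mRNA induction in transiently transfected HepG2, 24 h exposure. Activity fitted in both directions relative to DMSO negative control.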
Transcription factor E2F1 (Homo sapiens), sequence (Q01094 whole entry, looked up): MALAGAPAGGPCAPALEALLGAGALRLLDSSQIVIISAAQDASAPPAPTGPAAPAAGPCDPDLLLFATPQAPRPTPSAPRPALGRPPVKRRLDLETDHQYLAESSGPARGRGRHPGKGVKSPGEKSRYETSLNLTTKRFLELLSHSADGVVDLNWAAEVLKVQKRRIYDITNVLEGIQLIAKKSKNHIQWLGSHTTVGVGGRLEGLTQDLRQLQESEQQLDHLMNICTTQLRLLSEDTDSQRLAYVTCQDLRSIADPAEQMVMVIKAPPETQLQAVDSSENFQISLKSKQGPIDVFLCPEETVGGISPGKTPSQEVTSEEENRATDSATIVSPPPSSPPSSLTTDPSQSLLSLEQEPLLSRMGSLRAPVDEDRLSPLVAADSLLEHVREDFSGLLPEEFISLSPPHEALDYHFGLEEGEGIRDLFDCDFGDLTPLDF

Test [2] can be described thus: ATG_E_Box_CIS: Attagene CIS-FACTORIAL HepG2 Assay for human Enhancer Box (E-box) (AID 2282936). The settings on record: HepG2 E-box cis-reporter transcription, actives raise or lower the signal. Summed up: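 Cells: HepG2 (human liver), transient MRTU transfection. Exposure 24 h. RNA → oligo(dT) RT → PCR → 6-FAM label → HpaI → CE. Activity fitted both directions relative to DMSO.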

Test [3] is described as follows: ATG_M_61_CIS: Attagene CIS-FACTORIAL HepG2 Assay for M61 Transcription Factor (Internal Marker) (AID 2282937). The settings on record: HepG2 Attagene CIS-FACTORIAL M61 internal marker reporter; actives raise or lower the signal. The method, boiled down: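 Cells were transfected with reporter units under cis-regulatory promoters, treated with chemicals for 24 h, then lysed for RNA. Reporter transcripts were quantified by RT-PCR and capillary electrophoresis, and activity was fitted bidirectionally against DMSO.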

A short description of test [4]: ATG_EGR_CIS: Attagene CIS-FACTORIAL HepG2 Assay for human Early Growth Response 1 (EGR1) (AID 2282938). The settings on record: HepG2 Attagene CIS-FACTORIAL EGR reporter mRNA; actives raise or lower the signal. Summed up:
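Endogenous TF activity in HepG2 liver cells was gauged through cis-promoter reporter constructs transiently transfected. After 24 h dosing, reporter mRNA was quantified by RT-PCR and capillary electrophoresis, and curves fitted in both directions versus DMSO.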

Test [5] is described as follows: ATG_M_19_CIS: Attagene CIS-FACTORIAL HepG2 Assay for M19 Transcription Factor (Internal Marker) (AID 2282939). The settings on record: HepG2 Attagene CIS-FACTORIAL M19 internal marker reporter; actives raise or lower the signal. Summed up:
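Transfect HepG2 with MRTU reporter library → dose chemical, 24 h → isolate total RNA, reverse-transcribe with oligo(dT) → PCR, 6-FAM label, HpaI cut (2 h, 37 C) → capillary electrophoresis. Bidirectional fit vs DMSO.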

A short description of test [6]: ATG_ERE_CIS: Attagene CIS-FACTORIAL HepG2 Assay for Estrogen Response Element (ERE) (AID 2282940). As to conditions: HepG2 ERE cis-reporter, Attagene RNA transcript; actives raise or lower the signal. Summed up: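 Transient MRTU transfection of human HepG2; cis-element promoters; 24 h dosing; total RNA → RT (oligo dT) → PCR → 6-FAM primer extension → HpaI digest → CE fluorescence. Bidirectional fit, DMSO baseline.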

Test [7] is described as follows: ATG_Ets_CIS: Attagene CIS-FACTORIAL HepG2 Assay for human Erythroblast Transformation Specific (ETS) (AID 2282941). The settings on record: HepG2 ETS cis-reporter transcription, actives raise or lower the signal. Summed up: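 HepG2 cells transfected with multiple cis-regulated reporter units measuring endogenous ETS-driven transcription, 24 h after dosing. Reporter mRNA quantified by RT-PCR with capillary electrophoresis; bidirectional fit relative to DMSO.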

The target in test [8] is Hepatocyte nuclear factor 3-beta (Homo sapiens) (UniProt Q9Y261). Put plainly: ATG_FoxA2_CIS: Attagene CIS-FACTORIAL HepG2 Assay for human Forkhead box A2 (FOXA2) (AID 2282942). As to conditions: HepG2 cis-reporter transcription factor activity, 24 h; actives raise or lower the signal. The method, boiled down:
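Endogenous transcription factor activity was read in HepG2 cells carrying transiently transfected cis-promoter reporter units. After 24 h dosing, reporter mRNA was quantified by RT-PCR and capillary electrophoresis, and values fitted bidirectionally versus DMSO.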

The nature of test [9]: ATG_FoxO_CIS: Attagene CIS-FACTORIAL HepG2 Assay for human Forkhead box O (FoxO) (AID 2282943). The settings on record: HepG2 Attagene cis-reporter, FoxO element, mRNA; actives raise or lower the signal. The method, boiled down: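 Human hepatoma HepG2 cells carry transiently introduced reporter transcription units controlled by cis promoter elements. Chemical treatment lasted 24 h, and mRNA signal was compared with DMSO.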

Test [10] is described as follows: ATG_GATA_CIS: Attagene CIS-FACTORIAL HepG2 Assay for human GATA Binding Protein (AID 2282944). As to conditions: HepG2 GATA cis-element reporter, Attagene multiplex mRNA; actives raise or lower the signal. Summed up:
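Transient MRTU transfection, HepG2, 24 h compound exposure. Total RNA → oligo(dT) RT → PCR → 6-FAM primer extension → HpaI cut → CE. Bidirectional fit vs DMSO.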

Molecules are shown by their SMILES. A structure can be active in one record and inactive in another. Active and inactive are the calls of the source. How the source made its calls: active means hit-call score of the fitted dose curve at least 0.9, where 1 is the maximum; inactive means score below 0.9.

For orientation: AC50 means the concentration giving half of the maximal activity seen.

Hepatocyte nuclear factor 3-beta (Homo sapiens), sequence (Q9Y261 whole entry, looked up): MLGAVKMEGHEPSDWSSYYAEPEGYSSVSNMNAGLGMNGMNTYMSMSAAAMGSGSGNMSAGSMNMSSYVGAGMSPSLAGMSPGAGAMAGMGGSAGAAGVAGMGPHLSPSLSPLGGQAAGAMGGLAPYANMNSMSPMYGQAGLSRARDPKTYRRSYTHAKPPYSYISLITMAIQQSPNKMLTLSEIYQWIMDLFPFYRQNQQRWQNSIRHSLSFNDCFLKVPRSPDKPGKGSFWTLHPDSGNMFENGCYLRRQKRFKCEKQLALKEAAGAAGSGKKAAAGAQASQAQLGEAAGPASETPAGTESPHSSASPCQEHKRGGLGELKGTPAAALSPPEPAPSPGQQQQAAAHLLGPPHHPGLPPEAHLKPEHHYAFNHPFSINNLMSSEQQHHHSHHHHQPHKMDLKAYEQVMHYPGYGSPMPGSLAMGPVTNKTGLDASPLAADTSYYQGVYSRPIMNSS

Regarding `CCC(C)(C)c1ccc(O)cc1`, the values for the AC50 in test [1] and in test [6] were 52.4 µM (active) and 2.25 µM (active), respectively. Further, the outcome in test [2], in [3], in test [4], in [5], in [7] and in [8] was inactive. In addition, the compound was classed as inactive in test [9] and in test [10].

With `CC(Cc1ccc(OCC(=O)O)cc1)NCC(O)c1csc(C(F)(F)F)n1` (stereo unspecified), the call in [1], in [2], in test [3], in test [4], in [5] and in [6] was inactive. In addition, the compound was called inactive in [7], in test [8], in test [9] and in test [10].

As to `FC(F)(F)c1ccc(Cl)cc1`, the result in test [1], in [2], in test [3], in [4], in test [5] and in test [6] was inactive. Further, the result in [7], in [8], in test [9] and in [10] was inactive.

Consider `COCCOCCO`, for which the outcome in test [1], in test [2], in test [3], in test [4], in test [5] and in test [6] was inactive. Also, the outcome in [7], in test [8], in test [9] and in [10] was inactive.

Turning to `C=CC(=O)OCC(CC)(COC(=O)C=C)COC(=O)C=C`, the concentration at half-maximal activity (AC50) in [1] was 100 µM (active); in test [2], 22 µM (active); in test [4] it was 26.6 µM (active). The call in test [3], in test [5], in test [6], in test [7], in test [8] and in test [9] was inactive. In addition, in test [10], the compound was called inactive.

With `OCC(F)(F)OC(F)(F)C(F)(F)OC(F)(F)C(F)(F)OC(F)(F)F`, the outcome in [1], in test [2], in test [3], in [4], in test [5] and in [6] was inactive. Moreover, the result in test [7], in test [8], in [9] and in test [10] was inactive. In test [6], the half-maximal activity concentration (AC50) was 5.62 µM (active).

As for `O=C(O)C1C(C(=O)O)C2(Cl)C(Cl)=C(Cl)C1(Cl)C2(Cl)Cl` (stereo unspecified), the compound was classed as inactive in [1], in [2], in [3], in test [4], in [5] and in [6]. Moreover, the result in test [7], in test [8], in test [9] and in [10] was inactive.

In the case of `O=C(O)C(F)(OC(F)(F)C(F)(F)C(F)(F)F)C(F)(F)F` (stereo unspecified), the compound was called inactive in [1], in test [2], in test [3], in test [4], in [5] and in [6]. The call in test [7], in test [8], in test [9] and in test [10] was inactive.

In the case of `CCOP(=S)(OCC)SCSc1ccc(Cl)cc1`, the outcome in test [1], in [2], in [3], in [4], in test [5] and in test [7] was inactive. In addition, the compound was classed as inactive in [8], in [9] and in test [10]. In addition, in [6], the AC50 was 4.21 µM (active).

On to `c1nc[nH]n1`, for which the compound was classed as inactive in test [1], in [2], in test [3], in [4], in test [5] and in [7]. Besides, the call in test [8], in [9] and in [10] was inactive. Moreover, the AC50 in [6] is 29 µM (active).

As for `O=C(O)C=CC(F)(C(F)(F)F)C(F)(F)F`, the compound was classed as inactive in test [1], in [2], in test [3], in test [4], in [5] and in test [6]. Further, the compound was called inactive in test [7], in [8], in test [9] and in test [10].

With `Nc1ccc([N+](=O)[O-])cc1Cl`, the result in test [1], in test [2], in [3], in [4], in test [5] and in test [6] was inactive. For the same compound, the compound was called inactive in test [7], in test [8], in test [9] and in test [10].

`Cn1[nH]nnc1=S`: the result in test [1], in test [2], in test [3], in [4], in test [5] and in test [6] was inactive. Also, the outcome in [7], in test [8], in [9] and in test [10] was inactive.

As to `CN(C)C(=O)Cl`, the call in test [1], in test [2], in test [3], in test [4], in test [5] and in test [6] was inactive. The compound was called inactive in test [7], in test [8], in test [9] and in test [10].

With `CC1=C(C(=O)Nc2ccccc2)S(=O)(=O)CCO1`, the compound was classed as inactive in test [1], in [3], in test [5], in [6], in test [7] and in test [8]. Further, the result in test [9] and in test [10] was inactive. In addition, the AC50 in test [2] is 21.8 µM (active); in test [4] it was 10.7 µM (active).

As to `O=S(=O)(c1ccc(O)cc1)c1ccc(O)cc1`, the compound was classed as inactive in test [1], in test [2], in test [3], in test [4], in test [5] and in [7]. Moreover, the call in test [8], in test [9] and in test [10] was inactive. For the same compound, the AC50 in [6] was 1.7 µM (active).

Consider `Nc1ccc(Sc2ccc(N)cc2)cc1`, for which the compound was called inactive in test [1], in test [2], in [3], in test [4], in [5] and in test [7]. For the same compound, the outcome in test [8], in test [9] and in test [10] was inactive. For the same compound, the AC50 in [6] was 14.4 µM (active).

With `[N-]=[N+]=[N-]`, the compound was classed as inactive in test [1], in [2], in [3], in test [4], in test [5] and in test [6]. Moreover, the result in [7], in test [8], in [9] and in test [10] was inactive.

`CCCCOCCOP(=O)(OCCOCCCC)OCCOCCCC`: the compound was called inactive in [1], in test [2], in test [3], in test [4], in [5] and in [6]. Besides, the result in test [7], in test [8], in test [9] and in [10] was inactive.

On to `CCCN(CCC)c1c([N+](=O)[O-])cc(C(C)C)cc1[N+](=O)[O-]`, for which the call in test [1], in test [2], in [3], in test [4], in test [5] and in [6] was inactive. Moreover, the compound was classed as inactive in test [7], in [8], in [9] and in test [10].

On to `CCOP(=S)(OCC)SCn1nnc2ccccc2c1=O`, for which the compound was called inactive in test [1], in [2], in test [3], in test [5], in test [7] and in [8]. Also, the compound was classed as inactive in test [9] and in test [10]. The values for the AC50 in test [4] and in [6] were 9.67 µM (active) and 7.39 µM (active), respectively.

`O=C(CBr)OCc1ccccc1`: the compound was classed as inactive in [1], in test [2], in [3], in [4], in test [5] and in [7]. The compound was classed as inactive in test [8], in test [9] and in test [10]. Further, the AC50 in [6] was 100 µM (active).
